{"source": "PubChem BioAssay AID485317", "about": "(Broad Institute, 2010)", "note": "About 11,000 (3.8%) of roughly 290,000 compounds were called active. This is one part of a sample in which actives are shown more often than they occur. A number with no mark means an inactive call.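 How the source made its calls: active means mean replicate inhibition above about 79%, with every replicate also reaching it (limit read from the data); inconclusive means only one of the two criteria met; inactive means mean below limit and not every replicate reaching it.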", "data": [{"molecular_target": "FAD-linked sulfhydryl oxidase ALR (Homo sapiens) (UniProt P55789)", "sequence (P55789 whole entry, looked up)": "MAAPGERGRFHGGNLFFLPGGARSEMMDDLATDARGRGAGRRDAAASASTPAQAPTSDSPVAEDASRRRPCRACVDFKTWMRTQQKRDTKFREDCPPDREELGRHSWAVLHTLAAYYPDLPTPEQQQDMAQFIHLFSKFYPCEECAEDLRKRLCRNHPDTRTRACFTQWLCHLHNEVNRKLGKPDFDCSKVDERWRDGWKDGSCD", "assay": "ALR-catalysed DTT oxidation blockers – biochemical, H2O2 detection, HRP-luminol luminescence, single point, primary screen (AID 485317)", "settings": "purified ALR, active compounds read high, concentration not given here", "values": [{"compound": "N#CCC(=O)N/N=C/c1ccc(SCC(=O)Nc2ccccc2)o1", "inhibition": "93.3% (active)"}, {"compound": "Cc1csc(NC(=O)c2ccc(C)s2)n1", "inhibition": "27.4%"}, {"compound": "CCOC(=O)Cc1csc(SCc2cc(=O)oc3cc(O)ccc23)n1", "inhibition": "97.7% (active)"}, {"compound": "O=C(NCc1ccccc1)c1onc(CSc2ccncc2)c1C(=O)NCc1ccccc1", "inhibition": "-5.05%"}, {"compound": "CC(C(=O)NC1CCS(=O)(=O)C1)N1C(=O)/C(=C/c2ccc(Cl)cc2)SC1=S", "note": "(configuration not stated)", "inhibition": "98.5% (active)"}, {"compound": "CCCCOc1ccc(NC(=O)CSCC(=O)OCC)cc1", "inhibition": "98.6% (active)"}, {"compound": "COC(=O)C1=C(C)N(Cc2ccccc2)C(=NCCCOC(C)C)N[C@H]1c1ccccc1", "inhibition": "-6.98%"}, {"compound": "C=CCn1c(SCC(=O)Nc2ccc(NC(C)=O)cc2)nc2sc(C)c(C)c2c1=O", "inhibition": "-2.72%"}, {"compound": "Cc1ccccc1NC(=O)C(C)OC(=O)CCC(=O)N(CC(C)C)c1c(N)n(CC(C)C)c(=O)[nH]c1=O", "note": "(configuration not stated)", "inhibition": "-8.82%"}, {"compound": "C=CCn1c(Cn2nnc3ccccc32)nnc1SCC(=O)N/N=C/c1cc(Br)cc(OC)c1O", "inhibition": "98.4% (active)"}, {"compound": "COCCn1c(SCC(=O)Nc2ccccc2F)nc2c(c1=O)SCC2", "inhibition": "23.5%"}, {"compound": "Cc1nnsc1C(=O)N/N=C/c1ccccc1Cl", "inhibition": "-1.47%"}, {"compound": "COc1ccc(C2=Nn3c(nnc3-c3ccccc3OC)SC2)cc1OC1CCCC1", "inhibition": "0.67%"}, {"compound": "O=C(NCc1ccccc1CN1CCCC1)C1CCN(S(=O)(=O)c2ccc(Cl)cc2)CC1", "inhibition": "2.81%"}, {"compound": "CN1c2ccc([N+](=O)[O-])cc2C(C)(C)C12C=Cc1cc(C(=O)O)ccc1O2", "note": "(configuration not stated)", "inhibition": "97.9% (active)"}, {"compound": "O=C(c1cc(-c2ccc(Cl)cc2)on1)N1CCN(c2ccccc2)CC1", "inhibition": "4.35%"}, {"compound": "COc1ccc(C2CC(c3cccs3)=NN2c2ccc(F)cc2)cc1OC", "note": "(configuration not stated)", "inhibition": "-1.9%"}, {"compound": "CC(=O)Oc1cccc(N2C(=O)C3CC=C(Cl)CC3C2=O)c1", "note": "(configuration not stated)", "inhibition": "-19%"}, {"compound": "CCOC(=O)N1CCN(C(=O)c2ccccc2SCC(=O)NCC2CCCCC2)CC1", "inhibition": "-0.603%"}, {"compound": "COc1ccc(CCNC(=O)COC(=O)C2CC2C)cc1", "note": "(configuration not stated)", "inhibition": "5.1%"}, {"compound": "COCCCNC(=O)CC1C[C@H](C(=O)N2CCCCC2)[C@@]2(CCc3ccccc3)c3[nH]c4ccccc4c3CCN2C1=O", "note": "(some centres not stated)", "inhibition": "-3.65%"}, {"compound": "C=CCn1c(SCc2csc(C)n2)nc2scc(-c3ccc(C)o3)c2c1=O", "inhibition": "16.6%"}, {"compound": "NS(=O)(=O)c1ccc(N=Nc2c(O)[nH]c3ccc(Br)cc23)cc1", "inhibition": "-3.47%"}, {"compound": "Cc1cc(C)nc(S/C=C/C(=O)c2ccccc2)n1", "inhibition": "18.2%"}, {"compound": "COC(=O)C1=C(C)N(c2ccc(Br)cc2)C(=O)/C1=C\\c1ccco1", "inhibition": "3.31%"}, {"compound": "CCN(CC)CCn1c2c(c(SCC(=O)Nc3nc4ccccc4s3)nc1=O)CCCC2", "inhibition": "98.7% (active)"}, {"compound": "CCc1ccc(/C=C2\\SC(N3CCOCC3)=NC2=O)cc1", "inhibition": "-8.77%"}, {"compound": "CCOc1ccc(-c2nc(C)sc2CC(=O)O)cc1", "inhibition": "-6.6%"}, {"compound": "CC(=O)Nc1ccc(NC(=O)CSc2nnnn2C2CCCCC2)cc1", "inhibition": "-20.6%"}, {"compound": "CCCCN(CC)CCCNC(=O)CS(=O)(=O)Cc1nc(-c2cccc(OC)c2)oc1C", "inhibition": "98.8% (active)"}, {"compound": "COc1ccccc1N1CCN(C(=O)C2Cc3ccccc3CN2C(=O)c2ccco2)CC1", "note": "(configuration not stated)", "inhibition": "19.8%"}, {"compound": "CCOc1ccc(C(C)=O)cc1COC(=O)CN1C(=O)NC2(CCCC2)C1=O", "inhibition": "-0.483%"}, {"compound": "COc1cccc(CNC(=O)CCCC(=O)Nc2cccc([N+](=O)[O-])c2)c1", "inhibition": "-3.17%"}, {"compound": "CC(CNC(=O)Cn1cnc2c(OCc3ccccc3)ncnc21)c1ccccc1", "note": "(configuration not stated)", "inhibition": "-1.23%"}, {"compound": "O=C(OCC1OC(Oc2ccc(O)cc2)C(O)C(O)C1O)c1ccccc1", "note": "(configuration not stated)", "inhibition": "23.2%"}, {"compound": "CCCc1cc(=O)[nH]c(SCC(=O)c2c(N)n(CC(C)C)c(=O)n(C)c2=O)n1", "inhibition": "-1.46%"}, {"compound": "COc1cc(C(=O)NC2CCN(C)CC2)ccc1Nc1ncc2c(n1)N(C1CCC(O)CC1)CCC(=O)N2C", "note": "(configuration not stated)", "inhibition": "-1.63%"}, {"compound": "COc1cc(/C=N/Nc2nc3ccccc3s2)ccc1O", "inhibition": "46.3%"}, {"compound": "Cc1cc(=O)oc2cc(NC(=O)C(C)Oc3ccccc3)ccc12", "note": "(configuration not stated)", "inhibition": "-2.52%"}, {"compound": "CCOc1ccc(-n2c(SCC(=O)Nc3cc(C(=O)O)ccc3Cl)nc3ccccc3c2=O)cc1", "inhibition": "-3.41%"}, {"compound": "COc1ccc(CNCCCO)cc1OC", "inhibition": "1.87%"}, {"compound": "CC(CC(=O)N1CCN(c2ccccc2)CC1)c1ccccc1", "note": "(configuration not stated)", "inhibition": "98.4% (active)"}, {"compound": "COc1ccc(-c2nc(SCC(=O)N3CCCC3)n[nH]2)cc1", "inhibition": "-0.237%"}, {"compound": "Clc1ccccc1CSc1nnc(-c2ccco2)c(-c2ccco2)n1", "inhibition": "100% (active)"}, {"compound": "Cc1ccc(S(=O)(=O)N2CCCCC2)cc1NC(=O)[C@@H]1CCCN1C(=O)c1cccs1", "inhibition": "-6.24%"}, {"compound": "CC1CC(=O)Nc2ccccc2N1S(=O)(=O)c1cccs1", "note": "(configuration not stated)", "inhibition": "-4.3%"}, {"compound": "Cc1cc(=O)[nH]c(SCC(N)=O)c1C#N", "inhibition": "-1.22%"}, {"compound": "O=C(COC(=O)COc1ccccc1F)Nc1cccc(S(=O)(=O)N2CCCCC2)c1", "inhibition": "-10.2%"}, {"compound": "COc1ccccc1C(CNC(=O)c1cccc(S(=O)(=O)Nc2ccc(F)cc2)c1)N(C)C", "note": "(configuration not stated)", "inhibition": "-11.3%"}, {"compound": "CN(C(=O)CSc1nc(C2CC2)nc2ccccc12)c1nc(-c2ccccc2)cs1", "inhibition": "98.6% (active)"}, {"compound": "O=C(COc1ccccc1)N1CCc2ccccc2C1", "inhibition": "-0.403%"}, {"compound": "O=C(NC1CCCCCC1)C1CCN(C(=O)c2ccc(Cl)cc2)CC1", "inhibition": "0.152%"}, {"compound": "O=C(OCC(=O)N1CCN(C(=O)c2ccco2)CC1)c1c(Cl)cccc1Cl", "inhibition": "-7.05%"}, {"compound": "COc1cc(Cl)c(C)cc1NC(=O)CSc1nnc(CN2CCCC2)o1", "inhibition": "-7.65%"}, {"compound": "CCCCC(CC)CNC(=O)CCCCn1c(=O)[nH]c2ccsc2c1=O", "note": "(configuration not stated)", "inhibition": "-6.66%"}, {"compound": "COc1ccc(Cl)cc1NC(=O)CCN1CCOCC1", "inhibition": "-5.1%"}, {"compound": "O=C(Nc1nsc(-c2ccccc2)n1)c1ccncc1", "inhibition": "1.28%"}]}]}
